The list is not random: actives were taken first. Their share in the collection is about 12%.
USP8 block: blocks human USP8 ubiquitin-rhodamine cleavage; P40818; purified USP8, Ub-rhodamine cleavage fluorescence, 30 min; inhibition, % at 20 µM; hit rate 4.2% among 47,000
USP17 block: inhibitors of human USP17 deubiquitinase | A8MUK1 | purified USP17, Ub-rhodamine cleavage fluorescence, 3 h | inhibition, % at 50 µM | hit rate 6.5% among 47,000 | AID 1645855
Target sequence (A8MUK1 whole entry, looked up): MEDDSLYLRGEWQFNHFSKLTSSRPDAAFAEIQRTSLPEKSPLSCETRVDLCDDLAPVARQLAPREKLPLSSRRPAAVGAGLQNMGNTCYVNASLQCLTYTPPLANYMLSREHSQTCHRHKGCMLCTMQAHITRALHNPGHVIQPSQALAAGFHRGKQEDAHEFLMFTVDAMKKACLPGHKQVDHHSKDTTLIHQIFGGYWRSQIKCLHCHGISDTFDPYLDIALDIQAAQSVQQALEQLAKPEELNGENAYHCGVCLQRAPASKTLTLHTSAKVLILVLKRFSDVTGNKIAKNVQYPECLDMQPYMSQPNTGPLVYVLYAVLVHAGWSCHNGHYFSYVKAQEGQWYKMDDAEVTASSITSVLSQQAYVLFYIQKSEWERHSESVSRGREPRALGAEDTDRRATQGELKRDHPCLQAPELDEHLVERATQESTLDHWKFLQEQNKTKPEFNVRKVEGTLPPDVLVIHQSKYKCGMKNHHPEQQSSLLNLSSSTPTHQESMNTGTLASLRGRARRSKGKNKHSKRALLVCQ
USP30 block: human USP30 deubiquitinase inhibition. purified USP30, Ub-rhodamine cleavage fluorescence. hit rate 5.3% among 47,000. inhibition, % at 25 µM
Numbers without * were called inactive; i = inactive; · = no result shown. Cut-off read from the data, not from the text of the source: active = inhibition above about 30%; inactive = the rest.

SMILES	USP8 block	USP17 block	USP30 block
COc1ccc(NC(=O)CSc2ncnc3c2oc2ccccc23)c(OC)c1	0	32*	20
NCCCC(N)CC(=O)NCCCC(N)CC(=O)NCCCC(N)CC(=O)NCCCC(N)CC(=O)NCCCC(N)CC(=O)NCCCC(N)CC(=O)NC1C(NC2=N[C@@H]3C(=O)NC[C@@H](O)[C@H]3N2)OC(CO)C(OC(N)=O)C1O (some centres not stated)	-5	1	32*
O=C(NC1CC1)c1n[nH]c2c1CCCCCC2	9	6	13
Cn1nnnc1SCC(=O)N1CCC2(CC1)C(=O)N(Cc1ccccc1)c1ccccc12	16	8	18
CN1C(=O)c2ccccc2C(=O)[C@@]2(C)CN(CC(C)(C)C)C[C@@H]12	-4	-32	3
O=C(COc1ccc2c(c1)OCO2)Nc1ccc2c(c1)CCC2	31*	16	6
CN(C)CCNC(=O)c1ncn2c1C(=O)N(C1CC1)C(C)(C(=O)NC1CCCC1)C2 (configuration not stated)	-7	-4	-7
CC(=O)N1CCc2cc(S(=O)(=O)NCCC(=O)Nc3ccc(C)cc3C)ccc21	19	17	28
O=C(NCCc1c[nH]c2ccccc12)NCc1ccc(Cl)cc1Cl	2	21	32*
CCC(C)CC(C)/C=C(\C)C1OC(c2c(O)c(C3CC(O)C(O)C3O)cn(C)c2=O)CC=C1C (configuration not stated)	-69	-32	-140
O=C(CN1CCCCC1)Nc1nc(-c2ccc3c(c2)CCN3C(=O)C2CC2)cs1	12	31*	14
COc1ccc(CNC(=O)COc2ccccc2-c2nnc(-c3ccccc3)o2)c(OC)c1	5	-1	0
COc1ccc(CCNC(=O)[C@@H]2Cc3c([nH]c4ccccc34)C3c4ccccc4C(=O)N32)cc1OC (some centres not stated)	3	-2	-35
CCOc1cc(C2C3=C(CC(C)(C)CC3=O)Nc3onc(C)c32)ccc1O (configuration not stated)	15	51*	45*
O=C(Cn1cnc(S(=O)(=O)N2CCCCC2)c1)Nc1ccc2c(c1)OCO2	59*	35*	-23
COc1cc(OC)c2cc(C(=O)N[C@@H](Cc3ccccc3)C(=O)O)n(C)c2c1	58*	36*	0
CCc1ccc(C2c3c(-c4cc(C)cc(C)c4O)n[nH]c3C(=O)N2Cc2cccnc2)cc1 (configuration not stated)	74*	15	3
CC(C)c1nc2sc3c(NC4CCCCC4)ncnc3c2c2c1CCC2	-1	1	-3
CCc1cc2c(cc3n2CC(C)(C(=O)NC2CCCCC2)N(CCOC)C3=O)s1 (configuration not stated)	-1	-1	0
Cn1cccc1C(=O)N1CCn2nc(-c3ccc4ccccc4c3)cc2C1	17	11	12
COc1ccc(OC)c(C(=O)CSc2nc3nc(C)c(Br)cc3[nH]2)c1	-9	50*	-20
CC(=O)N1CCCC(c2nc(C)cc(Nc3ncccc3C)n2)C1 (configuration not stated)	8	-4	-6
CC(C)n1c(N2CCCN(C(=O)c3ccco3)CC2)cc(=O)n(C(C)C)c1=O	0	-12	-21
COc1ccccc1CNC(=O)CCc1c(C)c2c(C)nn(-c3ccccc3)c2n(C)c1=O	4	22	16
C[C@H]1CCC[C@]2(C)C[C@H]3OC(=O)C(CN4CCc5ccccc5C4)[C@H]3C=C12 (some centres not stated)	-4	-8	6
SMILES	USP8 block	USP17 block	USP30 block
CC(=O)N1CCOc2cc(S(=O)(=O)N3CCCC3c3cc(C(C)C)on3)ccc21 (configuration not stated)	5	0	14
Cc1ncc(-c2ccccn2)c(-c2ccc(CNC(=O)Cc3sc(C)nc3C)cc2)n1	36*	8	-1
COc1ccc(CN(C(=O)C2Cc3cc(Cl)ccc3O2)C2CC2)cc1 (configuration not stated)	2	6	-6
Cc1ccc(OCC(=O)NCc2ccc3c(c2)OCO3)c([N+](=O)[O-])n1	-119	-21	-7
Cc1ccc2c(C)c(C(=O)N(Cc3ccc(Cl)cc3)Cc3ccco3)oc2c1C	49*	35*	0
Cc1ccc(CSC2=NS(=O)(=O)c3ccccc3N2)cc1	15	17	20
COc1cccc(NC(=O)c2cnc3c(c2)c(=O)n(C)c(=O)n3C)c1	18	22	71*
COc1cc(-n2c(=O)c3ccccc3n(CC(=O)N3CCN(c4ccccc4)CC3)c2=O)cc(OC)c1OC	-10	2	15
O=C(CC1CCCC1)Nc1ccc(N2CCN(C3CCCC3)C2=O)nc1	24	-4	14
COc1ccc(CCNC(=O)c2ccc3c(c2)N(Cc2cc(C)ccc2C)C(=O)c2ccccc2S3(=O)=O)cc1OC	-6	0	-7
COCCNc1nc2c(c(=O)[nH]c(=O)n2C)n1CCCc1ccccc1	21	16	20
COc1cccc(N2Cc3ccccc3OCC2=O)c1	6	3	8
COc1ccc(C)cc1NC(=O)C1CC(=O)Nc2nc3ccccc3n21 (configuration not stated)	29	70*	12
O=C1/C(=C/c2ccc(F)cc2)Cc2ccccc21	6	2	18
COC(=O)c1ccc(CNC(=O)COC(=O)c2cc(-c3ccccc3)nc3ccccc23)cc1	15	9	47*
COc1cc([N+](=O)[O-])ccc1NC(=O)COC(=O)Cc1c[nH]c2ccccc12	-60	-7	-16
Cc1cc(C)n2nc(CNS(=O)(=O)c3cccc(C#N)c3)nc2n1	-4	1	0
COCCNC(=O)c1ccc(-c2ccc(N3CCCCC3)nc2)cc1	4	68*	31*
CCCOc1ccc(-c2nc(C#N)c(N3CCN(C(=O)c4ccccc4C)CC3)o2)cc1	0	2	16
Cc1ccc(-c2ccc(N3CCOCC3)nn2)cc1S(=O)(=O)N1CCOCC1	-8	·	i
Cn1c(=O)[nH]c(=O)c2c1nc(NCCCO)n2CC(=O)c1ccccc1	11	13	40*
CCn1c2ccccc2c2cc(NC(=O)CSc3n[nH]c(N)n3)ccc21	15	9	-12
Cc1ccc(CNC(=O)C2(C)Cn3nc(-c4ccco4)cc3C(=O)N2Cc2ccccc2)cc1 (configuration not stated)	-13	-81	-391
CC(=O)c1ccc(NC(=O)CSc2nc(-c3ccccc3)nc3c2COC(C)(C)C3)cc1	3	21	18
Nc1ncncc1-c1noc([C@@H]2CCCN2Cc2cc3ccccc3o2)n1	5	-3	-37
SMILES	USP8 block	USP17 block	USP30 block
O=C(NC1CCC1)c1c2c(-c3ccncc3)ncnc2n2ccccc12	-19	68*	·
COc1ccc(-c2cc(C(F)F)n3ncc(C(=O)NCC4CCCO4)c3n2)cc1 (configuration not stated)	0	33*	·
O=C1Nc2ccc(S(=O)(=O)NC3CCCCC3)c3cccc1c23	-96	-5	6
O=C(Cc1ccccc1)N1CCC[C@@H]1Cn1nnc(-c2cccnc2)n1	0	4	10
CC1(C)OC(=O)[C@@]2(C)N[C@]1(C)C[C@@H]2C(=O)Nc1cccc(CO)c1	8	2	7
O=S(Cc1cc(N2CCOCC2)nc(-c2ccccc2)n1)c1ccc(Cl)cc1 (configuration not stated)	1	-2	26
CCOC(=O)C(Sc1ncnc2c1sc1nc(N3CCOCC3)c3c(c12)CC(C)(C)OC3)c1ccccc1 (configuration not stated)	-1	-1	-5
Cn1c(=O)c(-c2ccc(C(=O)NCc3ccc4c(c3)OCO4)cc2)nc2cccnc21	40*	28	2
O=C(O)[C@H](Cc1ccc(O)cc1)NC(=O)[C@H](Cc1ccccc1)n1c(=O)[nH]c2ccccc2c1=O	14	2	-4
COc1ccc(C)cc1NC(=O)c1ccc(N2CCOCC2)nn1	-26	52*	54*
Cc1ccccc1CC(=O)NC(C)C(=O)Nc1nc2ccccc2[nH]1 (configuration not stated)	-8	-9	3
COc1cc(/C=C/C(=O)O)cc(OC)c1O	-1	-17	-10
